dFosB act-1: enhances mouse delta FosB homodimer DNA binding; purified delta FosB, TAMRA-CDK5 oligo fluorescence polarization; percent of positive-control signal above neutral wells; activation, % at 25 µM; hit rate 0.99% among 340,000;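 active = mean activation above about 17%, with every replicate also reaching it, limit read from the data, passing the limit was not always enough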
Target sequence (P13346 whole entry, looked up): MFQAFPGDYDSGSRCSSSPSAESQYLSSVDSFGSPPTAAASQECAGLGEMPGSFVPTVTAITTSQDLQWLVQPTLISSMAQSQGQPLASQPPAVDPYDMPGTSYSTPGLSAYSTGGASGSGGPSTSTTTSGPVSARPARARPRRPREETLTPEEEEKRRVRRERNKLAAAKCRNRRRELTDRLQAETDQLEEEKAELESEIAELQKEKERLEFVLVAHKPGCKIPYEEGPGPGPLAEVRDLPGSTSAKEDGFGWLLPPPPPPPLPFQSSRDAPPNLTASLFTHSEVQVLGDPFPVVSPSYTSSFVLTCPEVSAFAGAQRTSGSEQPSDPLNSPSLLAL
Yeast superoxide: lowers age-related superoxide in aged yeast cells. AID 2690. S. cerevisiae aged cells, superoxide DHE fluorescence; active compounds read low. hit rate 0.18% among 330,000. superoxide response (% of plate mean), % at 10 µM;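 active = superoxide response under a set limit, about three screen SD below normal, cut at about 65% in these data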;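 also: yeast aged for seven days with compound at 30 °C before DHE staining; 100% = average MFI of all compound-treated wells on the plate with controls excluded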
UBC13 polyUb: blocks human UBC13 polyubiquitin chain formation; P61088; TR-FRET; inhibition, % at 20 µM; hit rate 0.47% among 330,000; in the data active = inhibition above about 45%, passing the limit was not always enough
Target sequence (P61088 whole entry, looked up): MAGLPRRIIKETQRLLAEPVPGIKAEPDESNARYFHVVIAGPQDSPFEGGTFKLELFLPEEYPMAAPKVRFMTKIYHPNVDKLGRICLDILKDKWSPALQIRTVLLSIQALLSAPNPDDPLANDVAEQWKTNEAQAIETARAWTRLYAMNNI
NALP1 yeast inh: inhibitors of NALP1 inflammasome in yeast; S. cerevisiae NALP1/ASC/caspase-1 growth, X-gal OD620, 72 h; inhibition, % at 10 µM; hit rate 0.61% among 280,000; AID 2071; in the data active = inhibition mostly above about 24%, no sharp cut-off; inactive = mostly below about 32%
GRIN3A LBD mod: modulates the human NR3A ligand-binding domain; Tm shift relative to glycine control, % at 25 µM; NR3A LBD differential scanning fluorimetry, Tm shift; 0% = protein alone, 100% = glycine-bound protein; AID 1259313; hit rate 2.5% among 340,000;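 active = melting temperature shift of at least 10% of the positive control shift, at one fixed dose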
dFosB act-2: delta FosB (mouse) homodimer activation; shares compounds with dFosB act-1; purified delta FosB, TAMRA-CDK5 oligo fluorescence polarization; normalised: neutral wells 0, positive control 100; activation, % at 24.9 µM; 2,400 tested, under 10 active; AID 588690;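 active = highest replicate activation at or above 34% and every replicate reaching that threshold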;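 also: higher polarization means more probe DNA bound by delta FosB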
The depositor's hits bear a star; ? = inconclusive; . = no result shown. A selection: hits, their analogues and other compounds. The true share with any hit is near 4.3%.

SMILES	dFosB act-1	Yeast superoxide	UBC13 polyUb	NALP1 yeast inh	GRIN3A LBD mod	dFosB act-2
Cc1ccc(NC(=O)c2nnn(CC(=O)Nc3ccc4c(c3)OCO4)c2N)cc1C	45.9*	90.7	-5.9	17.8	-0.5	-0.9
Cc1ccc(-c2c(C(=O)N/N=C/c3ccoc3)nnn2-c2nonc2N)cc1	-3.4	99.3	-12.4	2.2	-9.2	.
CC(=O)c1cccc(S(=O)(=O)N2CCCC(c3nc4c(nnn4Cc4cccc(Cl)c4)c(=O)[nH]3)C2)c1 (configuration not stated)	-10.7	95.0	-10.2	6.6	-0.7	.
Cc1cc(C)cc(NC(=O)C(OC(=O)c2ccc(NC(=O)CC#N)cc2)c2ccccc2)c1 (configuration not stated)	28.4*	94.0	-14.0	.	.	3.0
O=C(Nc1cccnc1)c1cccc(S(=O)(=O)Nc2cccc(Cl)c2)c1	-9.5	102.5	3.6	.	1.1	.
Cc1sc2nc(CN3CCCC3)nc(N3CCN(S(=O)(=O)c4cccs4)CC3)c2c1C	42.2*	108.9	3.2	1.5	-3.2	?
COc1ccc(C(=O)CSc2nc(N)nc(SC)c2C#N)cc1	56.4*	119.1	-12.3	8.3	-0.2	3.7
CCN(CC)C(=S)NC(=O)c1cc(OC)c(OC)c(OC)c1	1.0	92.6	3.9	-9.6	0.4	.
Cc1ccc2c(C)c(C(=O)N3CCCCC3CO)oc2c1C (configuration not stated)	-3.8	89.9	1.0	32.4	-3.1	.
CC1=NOC(=O)/C1=C\c1ccc(-c2ccc(Cl)cc2Cl)o1	-1.5	.	-1.8	-4.7	0.2	.
CSc1ccc(CN(C)C(=O)CNC(=O)c2ccc3c(c2)OCO3)cc1	5.9	88.3	1.1	.	-2.0	.
Cc1cc(C)cc(C(=O)Nc2ccc(NC(=O)Cc3ccccc3)cc2)c1	42.7*	112.2	4.2	8.6	-5.3	5.0
CC(C)c1ccc(/C=C(\NC(=O)c2ccccc2)C(=O)NCCN2CCOCC2)cc1	-12.2	91.7	-7.4	11.1	.	.
Cc1cc(=O)[nH]c(N/N=C/c2c(C)nn(-c3ccc(F)cc3)c2Cl)n1	45.8*	91.8	-5.7	14.3	-1.0	0.4
COC(=O)c1ccc(C(=O)OC)c(-n2c(=O)c3ccccc3c3ccccc3c2=O)c1	-15.0	105.9	0.9	20.1	-2.1	.
COc1ccc(C2c3ccc4ccccc4c3Oc3ncn(Cc4ccco4)c(=N)c32)cc1OC (configuration not stated)	52.7*	86.2	-9.6	2.9	-2.0	5.2
CCOc1ccc(-c2nnn(CC(=O)Nc3ccccc3OC)n2)cc1OCC	58.8*	79.2	6.2	12.5	-5.0	-0.2
CC(=O)NC(=S)Nc1ccc(NC(=S)NC(=O)c2cccs2)cc1	37.0*	98.1	-10.2	8.7	2.4	2.6
CCOC(=O)C1=C(COC(=O)/C=C/c2cccc(OC)c2OC)NC(=O)NC1C (configuration not stated)	-30.3	92.3	2.8	4.0	-2.0	.
CC(=O)Nc1ccc(/C=C/c2nc(-c3ccccc3O)n[nH]2)cc1	23.8*	73.7	1.1	-83.6	21.0*	1.6
Cc1cc(C)nc(SCC(=O)NNC(=O)c2cccs2)n1	-3.9	114.5	14.2	11.2	-18.4	.
CCOC1(/N=C(\C)NS(=O)(=O)c2ccc(Cl)cc2)C(C)=CC(=O)C=C1C	-3.3	81.4	-7.9	10.4	1.9	.
COc1ccc(CCNC(=O)CCn2c(SCC#N)nc3ccccc3c2=O)cc1OC	22.2*	87.8	11.2	-10.5	-0.4	1.3
NC(=O)CC(NC(=O)c1ccc(Br)cc1)c1ccc(NC2CCCCC2)c([N+](=O)[O-])c1 (configuration not stated)	42.3*	96.1	-49.8	17.4	-2.9	7.9
Cc1cccc(Nc2ncccc2C(=O)O)c1C	-3.3	100.5	-8.1	0.3	0.6	.
SMILES	dFosB act-1	Yeast superoxide	UBC13 polyUb	NALP1 yeast inh	GRIN3A LBD mod	dFosB act-2
O=C(Nc1cccc2ccccc12)/C(=C/c1cccc([N+](=O)[O-])c1)NC(=O)c1cccs1	24.0*	94.8	-11.6	22.4	-1.2	-5.1
O=[N+]([O-])c1ccc(S(=O)(=O)N2CCC3(CC2)OCCN3S(=O)(=O)c2cccs2)cc1	-1.0	103.8	-5.3	.	-0.3	.
CCOC(=O)Nc1cccc(OCC(=O)Nc2ccc3c(c2)CCC3)c1	23.0*	93.9	1.6	.	1.2	-1.1
C#CCOCCOCCOCCNc1nc(N2CCOCC2)nc(N2CCN(C(=O)[C@H](Cc3cc4ccccc4[nH]3)n3cc([C@@H](N)C(C)CC)nn3)CC2)n1 (some centres not stated)	5.8	101.3	25.7	-5.3	2.4	.
CCCCn1c(N)c(N(CC(C)C)C(=O)c2cccc(S(=O)(=O)N3CCCCC3)c2)c(=O)[nH]c1=O	6.3	99.1	-5.9	.	0.9	.
Cc1ccc(NC(=O)Nc2nc3ccccc3s2)cc1NC(=O)Nc1nc2ccccc2s1	31.8*	106.5	-17.2	18.7	27.9*	1.3
COc1ccc(/C=N/Nc2nc(Nc3ccccc3)nc(N3CCCC3)n2)cc1[N+](=O)[O-]	62.0*	94.3	-6.8	0.7	25.9*	?
CCOc1cc(/C=N/Nc2nc3ccccc3[nH]2)cc(Br)c1OCC(=O)N(C)C	22.2*	94.0	-27.4	5.9	-2.4	1.8
O=C(O)CCn1cc(C(=O)O)c(-c2ccccc2)n1	2.7	104.6	3.3	31.1	2.1	.
Cc1ccc(NC(=O)CN(C)C(=O)c2ccc(NS(=O)(=O)c3cccc([N+](=O)[O-])c3)cc2)cc1	-3.1	101.9	-10.6	.	-4.4	.
CC(=O)c1sc(NC(=O)c2ccc(C)c(C)c2)nc1C	23.5*	109.5	1.0	-19.0	-0.9	1.6
CCOc1cc(/C=N/N=C(\N)c2nonc2N)cc(Br)c1OCc1cccc2ccccc12	40.7*	116.1	-14.3	-0.9	1.1	3.9
Cc1cccc(C)c1NS(=O)(=O)c1ccc(NC(=O)c2ccc(Cl)c([N+](=O)[O-])c2)cc1	39.6*	99.2	5.5	18.3	18.9*	-1.5
COc1cc(/C=C/C(=O)OCC(=O)NCC(=O)Nc2cccc(C)c2C)ccc1OC(F)F	20.4*	90.9	3.8	.	-1.0	3.1
COc1cccc(-c2cc(C(=O)N3CCN(S(=O)(=O)c4ccc(Br)cc4)CC3)[nH]n2)c1	75.0*	112.1	2.0	1.1	-8.4	5.4
O=C1C=C(c2ccc(F)c(Cl)c2)C[C@@H](c2ccc(F)cc2)C1	-11.7	101.0	-4.6	.	4.1	.
CCc1ccc(CNC(=O)CCn2nc(C)c3c(C)n(-c4ccccc4)nc3c2=O)cc1	73.4*	78.6	-2.2	7.5	-2.2	6.4
COc1ccc(OCC(=O)Nc2ccc(N3CCN(Cc4ccccc4F)CC3)cc2)cc1	-5.0	98.8	1.7	9.3	4.0	.
O=C(CN1CCCC(O)C1)N1c2ccccc2Sc2ccc(C(F)(F)F)cc21 (configuration not stated)	-2.4	107.7	5.5	-28.4	-1.5	.
CCN(c1ccccc1)S(=O)(=O)c1ccc(OC)c(NC(=O)C2CC(=O)N(Cc3ccccc3)C2)c1 (configuration not stated)	-25.2	110.1	-3.4	.	2.2	.
O=C(NNC(=O)c1ccc(NC(=O)c2ccccc2)cc1)c1ccc(F)cc1	38.7*	104.4	-8.0	9.1	-11.6	6.8
O=C(CNC(=O)c1n[nH]c2ccccc12)Nc1ccc(F)c(F)c1F	23.0*	92.4	-10.6	.	-0.3	2.8

Source: PubChem
